The results in this text go back to PubChem BioAssay (NCI).

Each structure is given as a SMILES string. Compounds without any hit were thinned out: in the full panel of roughly 83,000, 20% have a hit.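 In brief: 96-well plates, 48 h treatment, single concentration, percent growth endpoint.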 Unmarked numbers belong to inactive results. Calls of active or inactive are those of the source. Rule for the calls: active = growth percent below 10; inactive = the rest.

Test systems include SK-MEL-2 melanoma; SN12C renal; UO-31 renal; TK-10 renal; ACHN renal; CAKI-1 renal; A498 renal; MOLT-4 leukemia; EKVX NSCLC; CCRF-CEM leukemia.
What all share (experiment): NCI-60 one-dose screen, 48 h (100 = growth as untreated, 0 = no growth, -100 = all killed)
Common to all, as to settings: 10 µM unless noted

With `COc1ccc2nc(-c3cc(-c4cc(OC)c(OC)c(OC)c4)n[nH]3)[nH]c2c1`, the growth with SK-MEL-2 melanoma was -29.9% (active); with SN12C renal, 21%; in the experiment with UO-31 renal it was -1.85% (active); in the experiment with TK-10 renal, 31.7%; in the experiment with ACHN renal it was 21.5%; in the experiment on CAKI-1 renal it was 26.8%. Further, the growth with A498 renal is 15.5%.

With `COc1ccc(-c2cc(/C=C/C(=O)c3ccc(OC)c(OC)c3)[nH]n2)cc1`, the growth in the experiment with SK-MEL-2 melanoma was 69.2%; in the experiment on SN12C renal, 17.6%; in the experiment with UO-31 renal, 36.4%; in the experiment on TK-10 renal, 31.4%; in the experiment with ACHN renal it was 29.8%; in the experiment on CAKI-1 renal, 62.8%. The growth in the experiment on A498 renal was -4.05% (active).

Take `NC1(N)C=CC2=C(C=C1)C1(N)C3=C(C=CC(N)(N)C=C3)N2C2(N)C3=C(C=CC(N)(N)C=C3)N1C1=C2C=CC(N)(N)C=C1`: the growth was 103% with SK-MEL-2 melanoma; 82.2% in the experiment on SN12C renal; 59.9% in the experiment on UO-31 renal; 119% in the experiment on TK-10 renal; 83.5% in the experiment on ACHN renal; 70.8% in the experiment on CAKI-1 renal. The growth with A498 renal is 88.3%; in the experiment with MOLT-4 leukemia, 32.6%.

As to `COc1ccc2c(c1)c(-c1nc(-c3c[nH]c4ncccc34)cs1)cn2C`, the growth is 60.9% in the experiment with SK-MEL-2 melanoma; 29.3% in the experiment on EKVX NSCLC; 60.3% in the experiment on TK-10 renal; 53.2% with ACHN renal; 55.1% with CAKI-1 renal; 60.1% in the experiment on A498 renal. Also, the growth in the experiment with CCRF-CEM leukemia is 51.7%; in the experiment with MOLT-4 leukemia, 54.5%.

As for `COc1ccc(/C(=C\c2ccc3c(c2)OCO3)C(=O)Nc2nc3ccccc3s2)cc1OC`, the growth with SK-MEL-2 melanoma is 92.6%; in the experiment on SN12C renal it was 102%; in the experiment with UO-31 renal, -6.51% (active); in the experiment with TK-10 renal it was 96.6%; with ACHN renal, 97.7%; in the experiment with CAKI-1 renal it was 79%. Also, the growth in the experiment with A498 renal is 78.8%; in the experiment with MOLT-4 leukemia, 74.4%.

As to `COc1ccc(-c2cc(/C=C/C(=O)c3ccc(N)cc3)[nH]n2)cc1`, the growth is 22.4% in the experiment with SK-MEL-2 melanoma; 18.4% in the experiment with SN12C renal; 39.6% in the experiment on UO-31 renal; 41.8% in the experiment with TK-10 renal; 26.9% in the experiment with ACHN renal; 38.7% in the experiment with CAKI-1 renal. Also, the growth in the experiment with A498 renal was -16.8% (active).

For `Nc1nc2c(c(=O)[nH]1)C(c1ccc3c(c1)OCO3)C=C(C(=O)O)N2` (stereo not given), the growth in the experiment with SK-MEL-2 melanoma was 116%; in the experiment on SN12C renal, 113%; in the experiment with UO-31 renal, 102%; in the experiment with TK-10 renal, 117%; in the experiment with ACHN renal, 111%; in the experiment on CAKI-1 renal, 97.1%. In addition, the growth is 94.7% in the experiment with A498 renal, 126% with CCRF-CEM leukemia and 106% in the experiment with MOLT-4 leukemia.

`CC(C)(C)c1[nH]nc2c1C(c1cc3ccccc3[nH]c1=O)Nc1cc(C(=O)OCc3ccccc3)ccc1N2` (stereo not given): the growth with SK-MEL-2 melanoma was 67%; in the experiment with SN12C renal, 61.2%; in the experiment with UO-31 renal, 47.2%; in the experiment on TK-10 renal it was 47.6%; in the experiment on ACHN renal it was 28.6%; with CAKI-1 renal, 54.6%. Further, the figures for the growth in the experiment with A498 renal, in the experiment with CCRF-CEM leukemia and in the experiment on MOLT-4 leukemia were 65%, 37.9% and 18%, respectively.

Regarding `Cc1nn2c(-c3nc4cc(Cl)c(Cl)cc4[nH]3)c(-c3ccc(F)cc3)nc2s1`, the growth was 57.9% in the experiment with SK-MEL-2 melanoma; 34% with SN12C renal; -67.1% (active) in the experiment on UO-31 renal; -33.1% (active) in the experiment with TK-10 renal; 9.13% (active) with ACHN renal; 13% in the experiment on CAKI-1 renal. The growth in the experiment with A498 renal is 29.8%; in the experiment with CCRF-CEM leukemia it was 66.5%; in the experiment with MOLT-4 leukemia it was 76.3%.

Regarding `COc1cc2c(cc1OC)C(=O)/C(=C/c1cc(-c3ccc4c(c3)OCO4)n[nH]1)C2`, the growth with SK-MEL-2 melanoma is 81.3%; with SN12C renal, 6.08% (active); with UO-31 renal it was -72.6% (active); in the experiment with TK-10 renal, -9.8% (active); in the experiment with ACHN renal, -7.41% (active); with CAKI-1 renal, 56.4%. Also, in the experiment with A498 renal, the growth is 25.8%.

Turning to `O=c1c2sc3ncc(Br)cc3c2ncn1-c1cccc(Cl)c1`, the growth in the experiment with SK-MEL-2 melanoma is 96.3%; in the experiment with SN12C renal it was 64.5%; with UO-31 renal, 52.1%; with TK-10 renal, 73.6%; with ACHN renal it was 28%; in the experiment on CAKI-1 renal it was 98.8%. Also, in the experiment on A498 renal, the growth is 71.7%.

With `O=C1NC(=Nc2ccc(S(=O)(=O)Nc3nccs3)cc2)S/C1=C\c1coc2ccccc2c1=O`, the growth with SK-MEL-2 melanoma is 133%; in the experiment with SN12C renal, 95.3%; with UO-31 renal, 82.6%; in the experiment with TK-10 renal it was 133%; in the experiment on ACHN renal it was 98.6%; in the experiment with CAKI-1 renal, 103%. For the same molecule, the growth in the experiment with A498 renal is 101%.

As for `COC(=O)[C@@H]1[C@H]2C[C@H]3c4[nH]c5cc(OC)ccc5c4CCN3C[C@@H]2C[C@H](OC(=O)/C=C/c2ccnc(OC)c2)[C@H]1OC`, the growth is 106% in the experiment with SK-MEL-2 melanoma; 99.2% in the experiment on SN12C renal; 67.5% in the experiment with UO-31 renal; 87.3% with TK-10 renal; 66.1% in the experiment with ACHN renal; 79.4% in the experiment on A498 renal. Further, the growth in the experiment on CCRF-CEM leukemia was 93.7%; with MOLT-4 leukemia, 75.9%.

On to `COC1=C(Br)C(=O)C(OC)=C(Br)C1=O`, for which the growth in the experiment on EKVX NSCLC was 105%; with SN12C renal it was 95.2%; in the experiment on UO-31 renal, 93.3%; in the experiment on TK-10 renal, 95.7%; with ACHN renal it was 104%; in the experiment on CAKI-1 renal it was 98.9%. Besides, the growth in the experiment on A498 renal was 128%; in the experiment with CCRF-CEM leukemia it was -12.3% (active); with MOLT-4 leukemia, 26.4%.

Take `COc1ccc(C(=O)/C=C/c2cc(-c3cc(OC)c(OC)c(OC)c3)n[nH]2)cc1OC`: the growth is 22.6% in the experiment on SK-MEL-2 melanoma; 5.5% (active) in the experiment on SN12C renal; -84.8% (active) in the experiment on UO-31 renal; -86.2% (active) with ACHN renal; -67% (active) in the experiment on CAKI-1 renal; 4.21% (active) in the experiment with A498 renal. Moreover, the growth in the experiment on CCRF-CEM leukemia is -18.6% (active).

For `[B-][N+](CC)(CC)c1ccccc1`, the growth is 113% with SK-MEL-2 melanoma; 108% with SN12C renal; 83.8% in the experiment with UO-31 renal; 110% in the experiment with TK-10 renal; 95.1% in the experiment on ACHN renal; 108% with A498 renal. Also, the growth is -12.5% (active) with CCRF-CEM leukemia and 95.2% in the experiment on MOLT-4 leukemia.
